Assay outcomes: PubChem BioAssay, National Center for Advancing Translational Sciences (NCATS)
Pf growth 96h = P. falciparum growth inhibition at 96 hour, primary screen for plastid delayed-death inhibitors; AID 504834; Potency, µM (top dose mostly 28.7 µM), for inactives: at the top dose activity change, negative = inhibition, hits mostly inhibitors; 320,000 compounds, 6.9% hits; P. falciparum luciferase reporter growth, 96 h
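Plates of compound plus infected erythrocytes (2% hematocrit, 0.05% parasitemia final) incubate 96 hours, 37 C, 5% CO2. Detection reagent added; reduced luminescence from the parasites' luciferase reporter flags inhibition.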
AmpC no deterg = inhibitors of E. coli AmpC beta-lactamase without detergent; P00811; AmpC nitrocefin hydrolysis, absorbance 480 nm, 0.0001% Triton; Potency, µM (highest dose often 57.1 µM), for inactives: at the top dose activity change, negative = inhibition, most hits filed as inhibitors; 330,000 compounds, 0.52% hits; AID 485341;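 also: plate controls were no compound for no effect and no enzyme for full effect; nearly all actives have a fitted effect of over 20% in size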
Target sequence (P00811 whole entry, looked up): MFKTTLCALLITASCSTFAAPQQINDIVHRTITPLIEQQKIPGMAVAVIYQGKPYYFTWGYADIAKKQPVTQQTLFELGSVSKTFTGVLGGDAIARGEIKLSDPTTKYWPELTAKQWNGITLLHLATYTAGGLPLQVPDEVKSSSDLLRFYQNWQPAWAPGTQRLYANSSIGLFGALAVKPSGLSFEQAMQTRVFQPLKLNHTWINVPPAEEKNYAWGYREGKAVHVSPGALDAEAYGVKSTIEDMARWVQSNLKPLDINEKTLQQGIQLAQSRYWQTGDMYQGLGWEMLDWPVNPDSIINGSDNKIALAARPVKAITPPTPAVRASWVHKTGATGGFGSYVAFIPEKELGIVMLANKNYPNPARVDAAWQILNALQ
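AmpC (5.3 nM in the dispensed reagent) in 20 mM phosphate pH 7.0 with 0.01% (detergent screen) or 0.0001% Triton X-100 was preincubated with compounds for 15 min at room temperature. Nitrocefin was then added from an 800 uM solution, and hydrolysis was followed at 480 nm.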
AmpC inh detg = AmpC beta-lactamase inhibition with detergent present; AmpC hydrolysis of nitrocefin, absorbance 480 nm, 0.01% Triton; Potency, µM (top dose mostly 114 µM), for the others: at the top dose activity change, negative = inhibition, actives largely listed as inhibitors; 370,000 compounds, 0.041% hits;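 also: 0% = no-compound wells and -100% = no-enzyme wells; nearly all actives have a fitted effect of over 25% in size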
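AmpC (5.3 nM in the dispensed reagent) in 20 mM phosphate pH 7.0 with 0.01% (detergent screen) or 0.0001% Triton X-100 was preincubated with compounds for 15 min at room temperature. Nitrocefin was then added from an 800 uM solution, and hydrolysis was followed at 480 nm.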
AMA1 RON2 block = inhibitors of Plasmodium falciparum AMA1-RON2 interaction | AlphaScreen AMA1-biotinylated RON2 peptide binding | Potency, µM (series often up to 58.2 µM), inactives show at the highest dose activity change, negative = inhibition, usual class: inhibitors | 360,000 compounds, 0.2% hits;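 also: 0% = vehicle wells and -100% = peptide control; nearly all actives have a fitted effect of over 45% in size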
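AMA1 (3D7) with his tag at 25 nM final met compounds first, then biotinylated RON2 peptide at 25 nM; detection used donor plus acceptor beads, 10 µg/mL apiece, read by AlphaScreen after 30 min at room temperature.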
Pf growth 48h = inhibits P. falciparum growth in the first generation, 48 h; 310,000 compounds, 5.9% hits; P. falciparum luciferase growth in erythrocytes, 48 h; AID 504832; Potency, µM (titrated, usually from 28.7 µM), for inactives: at the top dose activity change, negative = inhibition, actives largely listed as inhibitors
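A one-generation exposure of luciferase-tagged malaria parasites in RPMI 1640/Albumax erythrocyte culture, 37 C and 5% CO2. Inhibition is inferred from decreased luminescence after adding detection reagent.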
HCV inh = blocks hepatitis C virus | Huh7.5.1 HCVcc-Cre infection, luciferase reporter, 44 h | Potency, µM (series often up to 41.8 µM), for the others: top-dose activity change, negative = inhibition, usual class: inhibitors | 340,000 compounds, 3.4% hits | AID 651820
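HCVcc-Cre virus at an moi near 0.5 was added right after compound to cells cultured 4 h from seeding (1,000 cells/well). Luciferase activity was determined 44 h later, 15 min after substrate addition at RT.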
Numbers without * were called inactive; ? = inconclusive; nt = no result given; ! = repeats disagree; [ ] = remark or other dose. Only some compounds are listed: those with a hit (about 11% of all), similar ones and a draw of the others. Calls follow the shape of the dose curve; as a rule, active = well fitted curve in the direction sought with a large enough effect; inconclusive = small, poorly fitted or top-dose-only effect, or another doubt; inactive = no such curve, though single readings can be large; an effect the other way counts as inactive or inconclusive. Unless noted, % is scaled to controls: 0 for no effect and ±100 for the full control effect; potency is read from the fitted curve at half-maximal effect.

SMILES	Pf growth 96h	AmpC no deterg	AmpC inh detg	AMA1 RON2 block	Pf growth 48h	HCV inh
Cc1c(C(=O)N(C)c2cccc(C(F)(F)F)c2)sc2nc3n(c(=O)c12)CCCCC3	nt	nt	17%	nt	nt	nt
CCOc1ccccc1NC(=O)C1CCN(S(=O)(=O)Cc2ccccc2)CC1	nt	nt	-4%	nt	nt	nt
Cc1ccc(S(=O)(=O)CC(CN2CCOCC2)N2CCOCC2)cc1 (centres undefined)	-18%	-7%	6%	10%	0%	15%
CCOc1ccc2nc(N3CCC(C(=O)N4CCN(C(=O)c5ccco5)CC4)CC3)sc2c1	?	231%	-11%	-1%	13µM*	?
CCN(C(=O)CSc1nnc(Cn2nnc3ccccc32)o1)c1nc(C)cs1	9.3µM*	-7%	-9%	13%	-2%	-1%
CC(CNC(=O)Cn1ncc2c3ccccc3n(Cc3cccc(Cl)c3)c2c1=O)c1ccccc1 (centres undefined)	nt	nt	21%	nt	nt	nt
Clc1ccccc1/C=N/Nc1cc(N2CCOCC2)ncn1	8.3µM*	79%	-3%	2%	121%	-5%
COc1cccc(-n2nnc3c(=O)n(Cc4cccc(F)c4)cnc32)c1	?	-37%	3%	5%	15%	-2%
O=[N+]([O-])c1ccc(Nc2ccc3ccccc3c2)nc1	?	0.32µM*	1%	-5%	-93%	-25%
O=C(c1cccnc1)N1CCN(Cc2ccc3c(c2)OCO3)CC1	4.1µM*	0%	0%	-25%	12%	5%
COc1ccc(C(=O)Nc2nc3n(n2)C(c2ccc(Cl)cc2)C=C(c2ccccc2)N3)cc1OC (centres undefined)	nt	nt	20%	nt	nt	nt
Cc1cc(C(=O)CSc2nnc(Cc3ccccc3)o2)c(C)n1Cc1ccc2c(c1)OCO2	?	-39%	3%	-2%	9.3µM*	?
CN(O)/C=c1/ccc2c(n1)C(=O)C=CC=2	12µM*	-45%	-6%	?	8.3µM*	-11%
CCCn1c(SCC(=O)N2c3ccccc3Sc3ccccc32)nc2ccccc21	3.7µM*	-23%	-8%	6%	13µM*	?
NC(=O)C(c1ccc(F)cc1)c1ccc(C(=O)c2ccccc2)cc1 (centres undefined)	-24%	-8%	1%	-3%	-6%	8%
Cc1ccc(CN(C(=O)c2ccc(OCC(C)C)cc2)c2ccccn2)o1	nt	nt	-2%	nt	nt	nt
Cc1cc(C)cc(N(CC(=O)NCc2ccccc2Cl)S(=O)(=O)c2c(C)noc2C)c1	nt	nt	0%	nt	nt	nt
CC(C)CCn1c(=O)c2cccnc2n(CC(=O)Nc2ccccc2F)c1=O	nt	nt	16%	nt	nt	nt
O=C(NC(=S)NCc1ccc(-c2nc3ccccc3s2)cc1)c1ccco1	15µM*	-11%	2%	0%	185%	4%
NC(=O)c1cccc2cc3ccccc3cc12	?	-14%	4%	16%	21%	11µM*
CCOC(=O)c1cnc2c(Cl)cccc2c1NCCN1CCOCC1	103%	-24%	?	-4%	-1%	-8%
CN(C)CC/C=C1\c2ccccc2COc2ccccc21	?	-6%	1%	-5%	?	?
O=C(Oc1c(CN2CCOCC2)cc(Cl)c2cccnc12)c1ccccc1Br	10µM*	12%	-1%	-72%	1.9µM*	?
Cc1nn2c(N3CCN(C)CC3)cc(C(C)(C)C)nc2c1-c1ccccc1	3.3µM*	147%	4%	-10%	?	?
COc1ccc(/C=C/CN2CCCC(CCC(=O)NCc3ccc(F)c(F)c3)C2)cc1 (centres undefined)	2%	78%	0%	-17%	13µM*	?
SMILES	Pf growth 96h	AmpC no deterg	AmpC inh detg	AMA1 RON2 block	Pf growth 48h	HCV inh
COc1ccc(CCNC(=O)Cc2c(C)c3c(cc(C)c4c(C)coc43)oc2=O)cc1	nt	nt	22%	nt	nt	nt
O=C(CSc1nc2nn(-c3ccccc3)c(=O)c-2c2n1CCCCC2)c1ccc(OC(F)F)cc1	nt	5%	nt	-13%	nt	7.9µM*
CN1CC[C@]23c4ccccc4N[C@H]1[C@]21CCN(C)[C@H]3Nc2ccccc21	27%	-22%	?	-4%	-15%	-3%
CC(=O)OCc1c(-c2ccccc2)c2cc([N+](=O)[O-])ccc2n1C	-17%	4%	2%	13%	6%	13µM*
COC(=O)C(O)(c1ccc2c(c1)CCCN2)C(F)(F)F (centres undefined)	8.3µM*	-10%	-13%	-6%	nt	0%
CC(C)C[C@H]1C(=O)N2CCCC2[C@]2(O)O[C@](NC(=O)[C@@H]3C=C4c5cccc6[nH]c(Br)c(c56)C[C@H]4N(C)C3)(C(C)C)C(=O)N12 (some centres undefined)	?	nt	nt	nt	3.4µM*	nt
Cc1[nH]c2ccccc2c1/C=N/n1cnnc1	-3%	-21%	-4%	1%	-13%	-17%
Fc1ccc(-n2c(-c3ccc4ccccc4n3)n[nH]c2=S)cc1Cl	12%	-28%	-10%	163%	21%	26%
CN1[C@@H]2CC[C@H]1CC(OC(=O)[C@@H](O)c1ccccc1)C2 (some centres undefined)	-20%	nt	nt	nt	-15%	nt
CC(C)Oc1ccc(CNC(=O)c2cnc3sc(N4CCCCCC4)nn3c2=O)cc1	nt	nt	-6%	nt	nt	nt
CSc1ccccc1NC(=O)CN(C)CC(=O)c1c(C)[nH]c2ccccc12	?	-3%	-2%	48%[11.6 µM]	4.1µM*	?
O=C(NCCCn1ccnc1)c1cn(-c2ccccc2)nc1-c1ccccc1	-3%	nt	-5%	18%	0%	-14%
COc1ccc(C)cc1NC(=O)c1ccc(NS(=O)(=O)c2cccc3cccnc23)cc1	?	-20%	-4%	31%	?	?
COc1ccc(-c2[nH]ncc2CN2CCN(Cc3cccs3)CC2)c(F)c1	1%	-11%	-3%	-4%	2%	?
O=C(Nc1ccc(F)cc1)c1nc[nH]c1C(=O)O	-12%	-9%	-9%	14µM*	30%	12%
COc1cc(NC(=O)NCc2ccco2)ccc1-c1ccc(NC(=O)NCc2ccco2)cc1OC	nt	nt	nt	-1%	nt	11µM*
CCCCN(C)CCNC(=O)C1CCN(c2nc3ccc(CC)cc3s2)CC1	nt	nt	0%	nt	nt	nt
CNC(=O)Cn1nc(-c2ccc(C)c(S(=O)(=O)N(C)C)c2)c2ccccc2c1=O	9.3µM*	20%	2%	5%	-12%	18%
COc1ccc(C)cc1NC(=O)CN1c2ccccc2S(=O)(=O)c2ccccc21	nt	nt	6%	nt	nt	nt
